The record followed here is PubChem BioAssay (NCATS).

“And” between values parts separate entries of the source, which are not always exact repeats. Equal values may be shown once. Inconclusive results are not listed. The source made the active and inactive calls. Calls come from the whole dose curve; as a rule, active = well fitted inhibition curve with a large enough effect; inconclusive = small, poorly fitted or top-dose-only effect; inactive = no such curve, though single readings can be large or run the other way.
% is set by controls: 0 for no effect and ±100 for the full control effect; potency is the fitted concentration of half-maximal effect.

The target of this assay is Cytochrome P450 2C9 (Homo sapiens) (UniProt P11712). As to the kind of experiment: qHTS Assay for Inhibitors and Substrates of Cytochrome P450 2C9 (AID 883). Note: nearly all actives have a fitted effect of over 60% in size. To be noted: recombinant CYP2C9, luciferin-H luminescence, 60 min; series mostly up to 11.4 µM; activity change, negative = inhibition: at the top concentration. How it is done: NIH Molecular Libraries Screening Centers Network [MLSCN] NIH Chemical Genomics Center [NCGC] MLSCN Grant: None NCGC Assay Overview: The P450 gene superfamily is involved in the metabolism and clearance of xenobiotics. This assay used human CYP2C9 to measure the hydroxylation of deoxyluciferin (Luciferin-H; P450 Glo-Buffer) to luciferin. The luciferin is then measured by luminescence after the addition of a luciferase detection reagent. Luciferin-H concentration in the assay was equal to its Michaelis constant KM for CYP2C9. Inhibitors and some substrates limit the production of luciferin, and decrease measured luminescence.
Cytochrome P450 2C9 (Homo sapiens), sequence (P11712 whole entry, looked up): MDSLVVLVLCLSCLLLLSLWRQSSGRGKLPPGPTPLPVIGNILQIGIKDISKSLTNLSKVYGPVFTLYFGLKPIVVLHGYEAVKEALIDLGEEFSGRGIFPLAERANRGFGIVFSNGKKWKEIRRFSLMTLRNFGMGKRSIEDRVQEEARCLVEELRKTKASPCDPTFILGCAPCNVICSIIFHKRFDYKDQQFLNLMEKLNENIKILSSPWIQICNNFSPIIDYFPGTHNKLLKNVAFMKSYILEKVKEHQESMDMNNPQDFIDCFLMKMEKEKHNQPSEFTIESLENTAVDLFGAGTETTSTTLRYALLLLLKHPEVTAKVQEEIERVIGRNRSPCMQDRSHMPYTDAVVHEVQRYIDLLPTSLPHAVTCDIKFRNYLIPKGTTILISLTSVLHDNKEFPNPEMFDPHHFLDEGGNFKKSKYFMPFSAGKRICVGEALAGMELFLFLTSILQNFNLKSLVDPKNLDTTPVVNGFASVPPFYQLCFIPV
NCGC Assay Protocol Summary: Two uL of enzyme and substrate mix (final concentrations: 10nM CYP2C9, 100uM Luciferin-H, 25mM KPO4) were dispensed into a white, solid bottom 1536-well microtiter plate. 23nL of compound was transferred by a pin tool. The plate was incubated at 37C for 10 min. Two uL of an NADPH regeneration solution (Promega supplied reagent) was dispensed and the reaction was allowed to continue for 60 min at 37C. Then the reaction was stopped by reconstituted P450 Glo-Buffer. After another 20 min of incubation the plate was read on the ViewLux (Perkin Elmer) at 60 sec exposure and 2x2 binning. This protocol was carried out with Promega-Glo reagents and further information can be found at http://www.promega.com/tbs/tb325/tb325.pdf. Data were normalized to the to AC100 inhibition (57uM sulphaphenazole). Keywords: P450, CYP2C9, Luciferase, MLSMR, MLSCN, NIH Roadmap, qHTS, NCGC
For orientation: qHTS replaces the single test concentration by a dilution series.
Regarding `COc1ccc(OC2C=CC(C#Cc3ccc(Br)cc3)OC2CO)c(C(C)(C)C)c1` (stereo not given), the Potency is 3.16 µM (active).

As to `C=CCOC(=O)/C=C/NC(=O)/C=C/C=C/CCCCCCCC(C)O` (stereo not given), the Potency is 3.98 µM (active) and 2.51 µM (active).

Take `C=CCOCC1CN2C(CCC(C)C2c2ccc(Br)cc2)C(=O)O1` (stereo not given): the “activity change, negative = inhibition” value was -0.545% (inactive).

For `CC(C)CN1CCc2nc(-c3ccccc3)c3c(c2CC1)COC(C)C3` (stereo not given), the “activity change, negative = inhibition” value is 6.58% (inactive).

Take `C=CCOC(=O)C(C(C)=O)C(NC(=O)OC)c1ccc(F)cc1` (stereo not given): the “activity change, negative = inhibition” value was 17.1% (inactive).

`CC(=O)c1ccc(C2C=CC(O)C(CO)O2)cc1` (stereo not given): the “activity change, negative = inhibition” value is -0.847% (inactive).

`CC(C)CC1OCCC=CC1C` (stereo not given): the “activity change, negative = inhibition” value is 8.14% (inactive).

On to `COC(=O)C/C=C\[C@@H](C)[C@@H](/C=N\OC[C@@H]1O[C@H](c2ccccc2)C=C[C@@H]1Oc1ccc(OC)cc1)NS(=O)(=O)c1ccc(C)cc1`, for which the Potency is 1.26 µM (active).

For `CCCc1cc2c(c(=O)o1)C(O)C1OC1C2=O` (stereo not given), the “activity change, negative = inhibition” value is -21.1% (inactive).

Turning to `CCC(=O)[C@@]1(O)C(=O)N2C(=C3C(=O)OCCC31)N(Cc1ccccc1)C(C)=C(C(=O)OC)C2c1ccccc1` (stereo not given in full), the “activity change, negative = inhibition” value was 21.8% (inactive).

`COC(=O)[C@@H]1CC[C@H](C)[C@@H](c2ccc(C)cc2)N1C(=O)c1ccc(/C=N\O[C@@H](C)c2cn([C@H](CO)Cc3ccccc3)nn2)cc1`: the Potency was 3.16 µM (active) and 2.51 µM (active).

Take `Cc1ccc(S(=O)(=O)N[C@H]2COC(=O)C/C=C\[C@@H](C)COC(=O)C/C=C\[C@@H]2C)cc1`: the “activity change, negative = inhibition” value was 31.3% (inactive).

For `CC1CCC2C(=O)OC(COc3ccc(C(C)(C)C)cc3)CN2C1c1ccc(Br)cc1` (stereo not given), the Potency result is “inactive”.

For the compound `COc1ccc(OC2C=CC(c3ccccc3)OC2CO)cc1` (stereo not given), the “activity change, negative = inhibition” value is 2.34% (inactive).

Take `CCCNC(=O)OC[C@@H]1O[C@H](CCO/N=C\c2ccc(C(=O)N3[C@H](c4ccc(C)cc4)[C@@H](C)CC[C@H]3C(=O)OC)cc2)C=C[C@@H]1Oc1ccc(OC)cc1`: the Potency was 3.98 µM (active).

For the compound `O=C1CCC[C@@H](C(C(=O)OCc2ccccc2)C(=O)OCc2ccccc2)C1`, the Potency is 3.16 µM (active).

Consider `CCOC(=O)OCC1OC(CCc2ccccc2)CCC1Oc1ccc(OC)cc1` (stereo not given), for which the “activity change, negative = inhibition” value is -25% (inactive).

On to `COC(=O)CC1=COC2OCC3=CC[C@@H]1C32` (stereo not given in full), for which the “activity change, negative = inhibition” value was 28.7% (inactive).

`COc1ccc(/C=C/N(CCc2ccc(OC)c(OC)c2)C(C)=O)cc1`: the Potency is 3.16 µM (active).

Take `C(#CC1C=CC2OC(c3ccccc3)OCC2O1)c1ccccc1` (stereo not given): the “activity change, negative = inhibition” value was 67.8% (inactive).

For the compound `C/C(CCN1CCCCc2nc(C)c(C)cc21)=N\O[C@@H](C)c1cc(-c2c(C)cc(C)cc2C)no1`, the Potency is 2.51 µM (active).

For the compound `C=CCc1cccc(C2C(C)CCC3C(=O)N4C(Cc5c([nH]c6ccccc56)C4c4cc(OC)c(OC)c(OC)c4)C(=O)N32)c1` (stereo not given), the “activity change, negative = inhibition” value is -14.4% (inactive).

`COc1cc(O)c(C(=O)/C=C/c2ccccc2)c(O)c1`: the Potency is 2 µM (active).

With `C=CCc1cccc(C2NC(C(=O)O)CCC2C)c1` (stereo not given), the “activity change, negative = inhibition” value was 1.98% (inactive).

In the case of `COC(=O)NC(CC(C)=O)c1ccc2c(c1)OCO2` (stereo not given), the “activity change, negative = inhibition” value is 37.8% (inactive).

On to `COC(=O)NC(c1cccc(C)c1)[C@]1(C(C)=O)CCOC1=O` (stereo not given in full), for which the Potency is 3.16 µM (active).

As to `CC1(C)OC(C(O)(c2ccccc2)c2ccccc2)C(C(O)(c2ccccc2)c2ccccc2)O1` (stereo not given), the “activity change, negative = inhibition” value is -16% (inactive).

As for `CCOP(=O)(CC(C(C)=O)C(O)c1ccccc1)OCC` (stereo not given), the “activity change, negative = inhibition” value is 23.9% (inactive).

In the case of `COc1ccc(/C=C/NC(=O)c2ccc(OC)cc2)cc1`, the “activity change, negative = inhibition” value was -1.7% (inactive).

For the compound `O=C1CCCC=C1[C@H](CCc1ccccc1)OC(=O)c1ccc(Br)cc1`, the Potency was 3.16 µM (active).

For the compound `COC(=O)C(C(=O)OC)C1O[C@@]23COCCC2(C)C3c2ccccc21` (stereo not given in full), the “activity change, negative = inhibition” value was -4.37% (inactive).

As to `CO[C@H]1COC(=O)C/C=C\[C@H](C)[C@@H](OC)COC(=O)[C@H](C)COC(=O)C/C=C\[C@@H]1C`, the “activity change, negative = inhibition” value was 36.4% (inactive).

As for `CC(=O)OCC1OC(C#Cc2ccc(Br)cc2)C=CC1OC(C)=O` (stereo not given), the “activity change, negative = inhibition” value was -11.6% (inactive).

As for `COC(=O)C1=C(C)N(Cc2ccccc2)[C@]23O[C@](C(=O)OC)(C(=O)N2C1c1ccccc1)C1C(=O)N(C)C(=O)C13` (stereo not given in full), the Potency result was “inactive”.

As to `CCC(=O)[C@]12O[C@@]3(C4C(=O)OCCC41)N(Cc1ccccc1)C(C)=C(C(=O)OC)C(c1ccccc1)N3C2=O` (stereo not given in full), the “activity change, negative = inhibition” value is 8.72% (inactive).

Take `CCCCC#CC1C=CC(Oc2ccc(OC)cc2)C(CO)O1` (stereo not given): the “activity change, negative = inhibition” value was 109% (inactive).

In the case of `CC12C=C(/C=C/CCc3ccco3)C(C)(C1)C(CCc1ccco1)CC2=O` (stereo not given), the “activity change, negative = inhibition” value was 14.4% (inactive).

In the case of `COC(=O)NC(c1ccc(F)cc1)C(C(C)=O)C(=O)OC` (stereo not given), the “activity change, negative = inhibition” value is 3.19% (inactive).

In the case of `COc1ccc(-c2ccccc2C2NC(C(=O)O)CCC2C)cc1` (stereo not given), the “activity change, negative = inhibition” value was 38.7% (inactive).

`COC(=O)NC(/C(C(=O)OC)=C(\C)NCc1ccccc1)c1ccc(F)cc1` (stereo not given): the Potency is 2.51 µM (active).
